Experimental data reported in PubChem BioAssay (NCATS).
Results filed as inconclusive are left out. The source made the active and inactive calls. The call rests on the fitted dose curve; in most records, active means well fitted curve in the direction sought with a large enough effect; inconclusive means small, poorly fitted or top-dose-only effect, or another doubt; inactive means no such curve, though single readings can be large; an effect the other way counts as inactive or inconclusive.

Tests used:
[1] = target: ATP-dependent 6-phosphofructokinase (Trypanosoma brucei brucei) (UniProt O15648); assay: qHTS Assay to Find Inhibitors of T. brucei phosphofructokinase: hit validation (AID 492961);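 further: luminescence reports ADP formed as PFK phosphorylates fructose-6-phosphate with ATP; on the % scale 0 is the no-effect control and ±100 the full control effect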
Sequence of ATP-dependent 6-phosphofructokinase (Trypanosoma brucei brucei) (O15648 whole entry, looked up): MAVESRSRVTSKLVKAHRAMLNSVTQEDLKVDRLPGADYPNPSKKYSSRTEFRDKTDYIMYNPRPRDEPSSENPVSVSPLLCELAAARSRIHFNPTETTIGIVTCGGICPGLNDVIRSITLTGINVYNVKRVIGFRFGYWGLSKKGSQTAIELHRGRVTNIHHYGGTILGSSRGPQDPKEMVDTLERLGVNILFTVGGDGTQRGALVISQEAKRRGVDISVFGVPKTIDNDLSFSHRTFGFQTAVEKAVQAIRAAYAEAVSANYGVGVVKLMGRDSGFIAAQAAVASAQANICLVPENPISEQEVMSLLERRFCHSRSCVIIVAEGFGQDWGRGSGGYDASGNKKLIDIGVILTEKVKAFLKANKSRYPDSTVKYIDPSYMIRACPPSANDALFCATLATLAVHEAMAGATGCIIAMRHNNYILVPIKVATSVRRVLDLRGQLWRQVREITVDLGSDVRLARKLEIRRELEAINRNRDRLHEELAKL
In short: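 Compounds titrated; %activity normalized to 0x and 1x enzyme controls, curve-fitted. Readout: ADP-Glo luminescence after 45 min room-temperature reaction of 1.25 nM PFK, 0.1 mM ATP, 0.5 mM F6P, pH 8.0.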

[2] = target: Luciferin 4-monooxygenase (Photinus pyralis) (UniProt P08659); assay: Biochemical firefly luciferase enzyme assay for NPC (AID 624030);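 further: purified P. pyralis luciferase at 10 nM with luciferin and ATP substrate; 0% = DMSO and -100% = full luciferase inhibition by PTC124 control; nearly all actives have a fitted effect of over 70% in size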
Sequence of Luciferin 4-monooxygenase (Photinus pyralis) (P08659 whole entry, looked up): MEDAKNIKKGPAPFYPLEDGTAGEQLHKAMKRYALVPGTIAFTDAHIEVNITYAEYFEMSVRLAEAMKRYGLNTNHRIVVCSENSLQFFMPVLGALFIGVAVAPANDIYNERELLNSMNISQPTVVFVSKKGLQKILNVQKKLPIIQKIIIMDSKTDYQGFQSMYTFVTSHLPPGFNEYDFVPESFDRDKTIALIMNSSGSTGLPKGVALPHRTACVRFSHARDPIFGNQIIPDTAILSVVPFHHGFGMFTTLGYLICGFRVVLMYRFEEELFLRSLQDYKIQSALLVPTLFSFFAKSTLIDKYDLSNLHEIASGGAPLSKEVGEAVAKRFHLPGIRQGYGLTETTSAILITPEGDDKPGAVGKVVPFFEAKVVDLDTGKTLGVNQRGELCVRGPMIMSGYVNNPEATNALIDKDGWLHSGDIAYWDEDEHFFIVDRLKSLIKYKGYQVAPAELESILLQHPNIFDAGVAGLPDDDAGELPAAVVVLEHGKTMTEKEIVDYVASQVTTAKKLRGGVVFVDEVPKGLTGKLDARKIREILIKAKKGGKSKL
In short: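 Purified P. pyralis luciferase at 10 nM in 50 mM Tris Acetate (final), luminescence read within 5 minutes of enzyme addition to compounds. Activity normalised to PTC124 versus DMSO; concentration-response curves classed by r2, magnitude and activity.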

[3] = qHTS profiling for inhibitors of Plasmodium falciparum proliferation (AID 504749);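 further: 0% = DMSO vehicle and full inhibition = artemisinin control; nearly all actives have a fitted effect of over 60% in size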; conditions: P. falciparum in erythrocytes, SYBR Green DNA, 72 h, at 28.7 µM (top of the series)
In short: (§1)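 Readout was DNA-dye fluorescence from lysed cultures, ex 485/em 535 nm. Parasitized red cells had grown 72 h with compound; data scaled between 0.29 uM artemisinin and DMSO wells and corrected using vehicle-only plates.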

[4] = system: ATS189; assay: as above; conditions: P. falciparum in erythrocytes, SYBR Green DNA, 72 h; series mostly up to 28.7 µM
In short: as §1

[5] = system: C2A; assay: as above; conditions: P. falciparum in erythrocytes, SYBR Green DNA, 72 h; series mostly up to 28.7 µM
In short: as §1

[6] = system: CP192; assay: as above; conditions: P. falciparum in erythrocytes, SYBR Green DNA, 72 h; series mostly up to 28.7 µM
In short: as §1

[7] = system: CP201; assay: as above; conditions: P. falciparum in erythrocytes, SYBR Green DNA, 72 h; series mostly up to 28.7 µM
In short: as §1

[8] = system: CP215; assay: as above; conditions: P. falciparum in erythrocytes, SYBR Green DNA, 72 h; series mostly up to 28.7 µM
In short: as §1

[9] = system: CP268; assay: as above; conditions: P. falciparum in erythrocytes, SYBR Green DNA, 72 h; series mostly up to 28.7 µM
In short: as §1

[10] = system: CP269; assay: as above; conditions: P. falciparum in erythrocytes, SYBR Green DNA, 72 h; series mostly up to 28.7 µM
In short: as §1

[11] = system: CP286; assay: as above; conditions: P. falciparum in erythrocytes, SYBR Green DNA, 72 h; series mostly up to 28.7 µM
In short: as §1

[12] = system: CP305; assay: as above; conditions: P. falciparum in erythrocytes, SYBR Green DNA, 72 h; series mostly up to 28.7 µM
In short: as §1

[13] = system: CP315; assay: as above; conditions: P. falciparum in erythrocytes, SYBR Green DNA, 72 h; series mostly up to 28.7 µM
In short: as §1

[14] = system: CP325; assay: as above; conditions: P. falciparum in erythrocytes, SYBR Green DNA, 72 h; series mostly up to 28.7 µM
In short: as §1

[15] = system: CP329; assay: as above; conditions: P. falciparum in erythrocytes, SYBR Green DNA, 72 h; series mostly up to 28.7 µM
In short: as §1

[16] = system: ECU; assay: as above; conditions: P. falciparum in erythrocytes, SYBR Green DNA, 72 h; series mostly up to 28.7 µM
In short: as §1

[17] = system: FAB9; assay: as above; conditions: P. falciparum in erythrocytes, SYBR Green DNA, 72 h; series mostly up to 28.7 µM
In short: as §1

[18] = system: JCK; assay: as above; conditions: P. falciparum in erythrocytes, SYBR Green DNA, 72 h; series mostly up to 28.7 µM
In short: as §1

[19] = system: PC49; assay: as above; conditions: P. falciparum in erythrocytes, SYBR Green DNA, 72 h; series mostly up to 28.7 µM
In short: as §1

Nc1nc(O)c(-c2ccccc2)o1
inactive: outcome [1] | Potency [2] | activity, negative = inhibition ([3]; parasite line A) 12.1% | activity, negative = inhibition ([3]; parasite line B) 6.38% | Potency [4] | Potency [5] | Potency [6] | Potency [7] | Potency [8] | Potency [9] | Potency [10] | Potency [11] | Potency [12] | Potency [13] | Potency [14] | Potency [15] | Potency [16] | Potency [17] | Potency [18] | Potency [19]

OC[C@@H](O)[C@H]1O[C@@H]2OC(C(Cl)(Cl)Cl)O[C@H]2[C@H]1O (stereo partly drawn)
inactive: outcome [1] | Potency [2] | activity, negative = inhibition ([3]; parasite line A) 8.29% | activity, negative = inhibition ([3]; parasite line B) 19.1% | Potency [4] | Potency [5] | Potency [6] | Potency [7] | Potency [8] | Potency [9] | Potency [10] | Potency [11] | Potency [12] | Potency [13] | Potency [14] | Potency [15] | Potency [16] | Potency [17] | Potency [18] | Potency [19]

C#CCN1CC(=O)N(COC(=O)[C@@H]2[C@@H](C=C(C)C)C2(C)C)C1=O
inactive: outcome [1] | Potency [2] | activity, negative = inhibition ([3]; parasite line A) 4.89% | activity, negative = inhibition ([3]; parasite line B) 10.9% | Potency [4] | Potency [5] | Potency [6] | Potency [7] | Potency [9] | Potency [10] | Potency [11] | Potency [12] | Potency [13] | Potency [14] | Potency [15] | Potency [16] | Potency [17] | Potency [18] | Potency [19]

Cc1cc(C)cc(C(=O)OC2CC3CCC(C2)N3C)c1 (stereo not drawn)
inactive: outcome [1] | Potency [2] | activity, negative = inhibition ([3]; parasite line A) -5.04% | activity, negative = inhibition ([3]; parasite line B) 8.93% | Potency [4] | Potency [5] | Potency [6] | Potency [7] | Potency [8] | Potency [9] | Potency [10] | Potency [11] | Potency [12] | Potency [13] | Potency [14] | Potency [15] | Potency [17] | Potency [18] | Potency [19]

CC1(C)[C@@H](C=C(Cl)Cl)[C@@H]1C(=O)OCc1c(F)c(F)cc(F)c1F
inactive: outcome [1] | Potency [2] | activity, negative = inhibition ([3]; parasite line A) 3.24% | activity, negative = inhibition ([3]; parasite line B) 1.84% | Potency [4] | Potency [5] | Potency [6] | Potency [7] | Potency [8] | Potency [9] | Potency [10] | Potency [11] | Potency [12] | Potency [13] | Potency [14] | Potency [15] | Potency [16] | Potency [17] | Potency [18] | Potency [19]

CC(C)C[C@H](NC(=O)[C@@H](Cc1c[nH]c2ccccc12)NC(=O)[C@@H](Cc1ccc(O)cc1)NC(=O)[C@@H](CO)NC(=O)[C@@H](Cc1c[nH]c2ccccc12)NC(=O)C(Cc1cnc[nH]1)NC(=O)C1CCC(=O)N1)C(=O)N[C@@H](CCCN=C(N)N)C(=O)N1CCC[C@@H]1C(=O)NCC(N)=O (stereo partly drawn)
inactive: outcome [1]

CN1C2CCC1C(C(=O)O)C(OC(=O)c1ccccc1)C2 (stereo not drawn)
inactive: outcome [1] | Potency [2] | activity, negative = inhibition ([3]; parasite line A) 9.89% | activity, negative = inhibition ([3]; parasite line B) 6.56% | Potency [4] | Potency [5] | Potency [6] | Potency [7] | Potency [8] | Potency [9] | Potency [10] | Potency [11] | Potency [12] | Potency [13] | Potency [14] | Potency [15] | Potency [16] | Potency [17] | Potency [18] | Potency [19]

COc1ccc2c3c1O[C@H]1[C@@H](O)C=C[C@H]4C(C2)NCCC341 (stereo partly drawn)
inactive: outcome [1] | Potency [2] | activity, negative = inhibition ([3]; parasite line A) 7.6% | activity, negative = inhibition ([3]; parasite line B) -2.8% | Potency [4] | Potency [5] | Potency [6] | Potency [7] | Potency [8] | Potency [9] | Potency [10] | Potency [11] | Potency [12] | Potency [13] | Potency [14] | Potency [15] | Potency [16] | Potency [17] | Potency [18] | Potency [19]

O=[N+]([O-])OC1CO[C@H]2C(O[N+](=O)[O-])COC12 (stereo partly drawn)
inactive: outcome [1] | Potency [2] | activity, negative = inhibition ([3]; parasite line A) -2.15% | activity, negative = inhibition ([3]; parasite line B) 1.56% | Potency [4] | Potency [5] | Potency [6] | Potency [7] | Potency [9] | Potency [10] | Potency [11] | Potency [12] | Potency [13] | Potency [14] | Potency [15] | Potency [16] | Potency [17] | Potency [18] | Potency [19]

CC1OC(O[C@H]2C[C@@H](O)[C@]3(CO)[C@@H]4C(CC[C@]3(O)C2)[C@@]2(O)CC[C@H](C3=CC(=O)OC3)[C@@]2(C)C[C@H]4O)C(O)C(O)C1O (stereo partly drawn)
inactive: outcome [1] | Potency [2] | activity, negative = inhibition ([3]; parasite line A) -8.52% | activity, negative = inhibition ([3]; parasite line B) -0.0666% | Potency [4] | Potency [5] | Potency [6] | Potency [7] | Potency [8] | Potency [9] | Potency [10] | Potency [11] | Potency [12] | Potency [13] | Potency [14] | Potency [15] | Potency [16] | Potency [17] | Potency [18] | Potency [19]
